SARS PLpro yeast: qHTS of Yeast-based Assay for SARS-CoV PLP | S. cerevisiae expressing SARS-CoV PLpro, growth rescue | Potency, µM (doses to about 32.9 µM), without a hit: at the top dose activity, positive = growth rescue, usual class: activators | 330,000 compounds, 0.19% hits; calls by dose curve; also: 0% is about no effect; nearly all actives have a fitted effect of over 55% in size
Sm TGR block: qHTS Assay for the Inhibitors of Schistosoma Mansoni Peroxiredoxins | Schistosoma mansoni thioredoxin glutathione reductase (TGR), Q962Y6 | purified TGR, DTNB reduction, TNB absorbance 405 nm | Potency, µM (top dose mostly 114 µM), without a hit: at the top dose activity change, negative = inhibition, actives largely listed as inhibitors | 360,000 compounds, 3% hits; also: % is scaled to controls: 0 for no effect and ±100 for the full control effect; nearly all actives have a fitted effect of over 60% in size
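First, TGR (20 nM dispensed) and NADPH were mixed with compound. Second, a 15 min room-temperature incubation followed. Third, further NADPH and then DTNB were added to start the reaction. Finally, TNB absorbance was monitored kinetically.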
Pf growth 48h: Primary qHTS for delayed death inhibitors of the malarial parasite plastid, 48 hour incubation; P. falciparum luciferase growth in erythrocytes, 48 h; Potency, µM (top dose mostly 28.7 µM), inactives show top-dose activity change, negative = inhibition, hits mostly inhibitors; 310,000 compounds, 5.9% hits; also: % is scaled to controls: 0 for no effect and ±100 for the full control effect
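Luciferase-expressing parasites in RBCs, 2% Hct / 0.1% parasitemia final; RPMI 1640 + 0.5% Albumax; 37 C, 5% CO2, one generation; luminescence read-out, lower signal = inhibition.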
AmpC inh no detg: qHTS Inhibitors of AmpC Beta-Lactamase (assay without detergent); P00811; AmpC nitrocefin hydrolysis, absorbance 480 nm, 0.0001% Triton; Potency, µM (series often up to 57.1 µM), for the others: at the top dose activity change, negative = inhibition, actives largely listed as inhibitors; 330,000 compounds, 0.52% hits;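 also: plate controls were no compound for no effect and no enzyme for full effect; nearly all actives have a fitted effect of over 20% in size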
Target sequence (P00811 whole entry, looked up): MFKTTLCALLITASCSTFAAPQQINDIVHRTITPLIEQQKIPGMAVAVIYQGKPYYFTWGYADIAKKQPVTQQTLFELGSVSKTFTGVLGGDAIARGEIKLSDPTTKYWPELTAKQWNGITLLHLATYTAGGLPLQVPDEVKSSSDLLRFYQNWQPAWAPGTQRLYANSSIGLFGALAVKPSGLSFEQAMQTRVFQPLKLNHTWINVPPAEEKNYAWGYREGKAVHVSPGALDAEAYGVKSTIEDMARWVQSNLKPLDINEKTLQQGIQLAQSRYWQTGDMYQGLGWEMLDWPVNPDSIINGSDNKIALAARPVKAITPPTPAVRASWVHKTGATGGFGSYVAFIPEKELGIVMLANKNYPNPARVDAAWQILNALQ
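AmpC (5.3 nM in the dispensed reagent) in 20 mM phosphate pH 7.0 with 0.01% (detergent screen) or 0.0001% Triton X-100 was preincubated with compounds for 15 min at room temperature. Nitrocefin was then added from an 800 uM solution, and hydrolysis was followed at 480 nm.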
AmpC detergent: qHTS Inhibitors of AmpC Beta-Lactamase (assay with detergent); 370,000 compounds, 0.041% hits; P00811; Potency, µM (doses to about 114 µM), for inactives: at the highest dose activity change, negative = inhibition, hits mostly inhibitors; AmpC hydrolysis of nitrocefin, absorbance 480 nm, 0.01% Triton; AID 485294, 2010;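 also: 0% = no-compound wells and -100% = no-enzyme wells; nearly all actives have a fitted effect of over 25% in size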
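AmpC (5.3 nM in the dispensed reagent) in 20 mM phosphate pH 7.0 with 0.01% (detergent screen) or 0.0001% Triton X-100 was preincubated with compounds for 15 min at room temperature. Nitrocefin was then added from an 800 uM solution, and hydrolysis was followed at 480 nm.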
Pf growth 96h: Primary qHTS for delayed death inhibitors of the malarial parasite plastid, 96 hour incubation; AID 504834, 2011; P. falciparum luciferase reporter growth, 96 h; 320,000 compounds, 6.9% hits; Potency, µM (top dose mostly 28.7 µM), for inactives: at the highest dose activity change, negative = inhibition, actives largely listed as inhibitors; also: % is scaled to controls: 0 for no effect and ±100 for the full control effect
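Cell-based qHTS: luciferase-tagged P. falciparum in erythrocytes (2% hematocrit, 0.05% parasitemia final) incubated with compounds for 96 hours, 37 C, 5% CO2; luciferase detection reagent then added and luminescence measured.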
An asterisk follows results filed as active; [ ] = another dose, or the depositor's remark. A selection: hits, their analogues and other compounds. The true share with any hit is near 12%. Unless noted, calls follow the shape of the dose curve; as a rule, active = well fitted curve in the direction sought with a large enough effect; inconclusive = small, poorly fitted or top-dose-only effect, or another doubt; inactive = no such curve, though single readings can be large; an effect the other way counts as inactive or inconclusive. Potency is read from the fitted curve at half-maximal effect.

What do the screens show for `COC(=O)C1CCN(C(=O)c2cc3c(=O)n4cccc(C)c4nc3n2Cc2ccccc2)CC1`?
SARS PLpro yeast: 0%; Sm TGR block: -15%; Pf growth 48h: 5.9µM*; AmpC inh no detg: -10%; AmpC detergent: -9%; Pf growth 96h: 4.1µM*

What do the screens show for `OC(CN1CCN(c2ccccn2)CC1)Cn1c2ccc(Cl)cc2c2cc(Cl)ccc21` (stereo not given)?
SARS PLpro yeast: -18%; Sm TGR block: 23%; Pf growth 48h: 1.7µM*; AmpC inh no detg: 55%; AmpC detergent: 8%

What do the screens show for `Cc1cccc(OCc2n[nH]c(=S)o2)c1C`?
SARS PLpro yeast: -1%; Pf growth 48h: 18%; AmpC inh no detg: -21%; AmpC detergent: 8%; Pf growth 96h: 38%

Results for Cc1ccccc1C(=O)Nc1ccc2nc(SCC(=O)N3CCc4ccccc43)sc2c1 ?
Sm TGR block: 7%; AmpC detergent: 3%

How did Cc1ccccc1OCc1ccc(C(=O)N2CCOCC2)o1 do in these assays?
SARS PLpro yeast: -2%; Sm TGR block: -8%; Pf growth 48h: 12%; AmpC inh no detg: 20%; AmpC detergent: 2%; Pf growth 96h: 4%

What do the screens show for `O=C(NCc1cccs1)c1cccc(S(=O)(=O)N2CCCCC2)c1`?
SARS PLpro yeast: 3%; Sm TGR block: 27%; Pf growth 48h: -12%; AmpC inh no detg: -41%; AmpC detergent: -7%

How did Cc1cc(/C=N/NC(=O)c2ccc(O)cc2)c(C)n1CC(C)C do in these assays?
SARS PLpro yeast: 0%; Sm TGR block: -24%; Pf growth 48h: 0%; AmpC inh no detg: -57%; AmpC detergent: -2%; Pf growth 96h: -19%

What do the screens show for `COc1ccc(Nc2nc(-c3cccc(OC)c3O)nc3ccccc23)cc1`?
SARS PLpro yeast: -6%; Sm TGR block: -2%; Pf growth 48h: 7.4µM*; AmpC inh no detg: -47%; AmpC detergent: -5%; Pf growth 96h: inconclusive

How did COc1cc(/C=C(/C#N)c2nc(-c3cc4ccccc4oc3=O)cs2)ccc1O do in these assays?
Sm TGR block: -2%; AmpC detergent: 14%

Results for Cc1ccccc1NC(=O)N1CCC(CN2CCCC2)CC1 ?
Sm TGR block: -19%; AmpC detergent: -1%

What do the screens show for `CCn1c(Cc2ccccc2)nnc1SCC(=O)Nc1cc(C)on1`?
SARS PLpro yeast: -1%; Sm TGR block: 6%; Pf growth 48h: -14%; AmpC inh no detg: -28%; AmpC detergent: 1%; Pf growth 96h: 8.3µM*

How did COC(=O)c1[nH]c2ccccc2c1NC(=O)C(C)N1CCOCC1 (stereo not given) do in these assays?
SARS PLpro yeast: -1%; Sm TGR block: 4%; Pf growth 48h: 3%; AmpC inh no detg: -13%; AmpC detergent: -8%; Pf growth 96h: -13%

Results for CC(=O)c1cc(Cl)ccc1OC(=O)c1ccco1 ?
SARS PLpro yeast: 2%; Sm TGR block: -15%; Pf growth 48h: 6%; AmpC inh no detg: -14%; AmpC detergent: -1%

What do the screens show for `O=C(CCCn1c(SCc2ccccc2F)nc2ccccc2c1=O)NCC1CCCO1` (stereo not given)?
SARS PLpro yeast: 1%; Sm TGR block: 0%; Pf growth 48h: 6.6µM*; AmpC inh no detg: 12%; AmpC detergent: inconclusive; Pf growth 96h: 2%

How did CO[C@@H]1[C@@H](OC2OC(C)C(OC3CC(C)(O)C(OC(=O)CC(C)C)C(C)O3)C(N(C)C)C2O)[C@@H](CC=O)C[C@@H](C)C(=O)/C=C\C2O[C@H]2C[C@@H](C)OC(=O)C[C@H]1OC(C)=O (stereo not given in full) do in these assays?
Pf growth 48h: 6.7µM*; Pf growth 96h: 0.76µM*

Results for CCCNC(=S)NC1CC2CCCC(C1)N2Cc1ccc(F)cc1 (stereo not given) ?
SARS PLpro yeast: 3%; Sm TGR block: -31%; Pf growth 48h: inconclusive; AmpC inh no detg: -14%; AmpC detergent: 6%; Pf growth 96h: inconclusive

Results for COc1cccc(CNS(=O)(=O)c2ccc3c(c2)C(C(C)C)C(=O)N3)c1 (stereo not given) ?
Sm TGR block: -14%; AmpC detergent: -4%

How did COC(=O)CSc1[nH]c2ccccc2c1[N+](=O)[O-] do in these assays?
SARS PLpro yeast: -3%; Sm TGR block: 50µM*; Pf growth 48h: -3%; AmpC inh no detg: -3%; AmpC detergent: -1%; Pf growth 96h: 34%

Results for Cc1cccc(/C=N/NC(=O)c2ccccc2OCc2cccc(Br)c2)n1 ?
SARS PLpro yeast: -5%; Sm TGR block: 2%; Pf growth 48h: 15µM*; AmpC inh no detg: 4%; AmpC detergent: -6%; Pf growth 96h: inconclusive

Results for CCOC(=O)C1=C(C)NC(=O)NC1c1ccc(-c2ccc(Cl)cc2)o1 (stereo not given) ?
SARS PLpro yeast: 0%; Pf growth 48h: 8%; AmpC inh no detg: -24%; AmpC detergent: -8%; Pf growth 96h: -18%

How did CNC(=O)COc1coc(CN2CCN(c3ccccc3)CC2)cc1=O do in these assays?
SARS PLpro yeast: -9%; Sm TGR block: 11%; Pf growth 48h: 7%; AmpC inh no detg: -9%; AmpC detergent: -9%; Pf growth 96h: -14%

What do the screens show for `CCOc1ccc(-c2nc(N)ncc2Oc2ccccc2Br)c(O)c1`?
SARS PLpro yeast: -2%; Sm TGR block: 3%; AmpC inh no detg: 4%; AmpC detergent: -17%; Pf growth 96h: 3.3µM*

Results for CCCCn1c(SCC(=O)NCc2ccco2)nnc1-c1ccoc1C ?
SARS PLpro yeast: 2%; Sm TGR block: 28µM*; Pf growth 48h: -2%; AmpC inh no detg: 49%; AmpC detergent: inconclusive; Pf growth 96h: -8%

What do the screens show for `O=C(NC1(O)C(=O)c2ccccc2C1=O)c1ccccc1`?
SARS PLpro yeast: 3%; Sm TGR block: -13%; Pf growth 48h: -6%; AmpC inh no detg: -5%; AmpC detergent: inconclusive; Pf growth 96h: -20%

Results for CC1CCCCN1Cc1c(O)ccc2c(=O)c(-c3ccccc3Cl)c(C(F)(F)F)oc12 (stereo not given) ?
Sm TGR block: -16%; AmpC detergent: 3%

What do the screens show for `COc1ccc(N(C(=O)c2snc(C(N)=O)c2N)C(C(=O)NC2CCCC2)c2cccs2)c(OC)c1` (stereo not given)?
SARS PLpro yeast: -1%; Sm TGR block: 1%; Pf growth 48h: inconclusive; AmpC inh no detg: 37%; AmpC detergent: -12%; Pf growth 96h: 79%

What do the screens show for `CCN1C(=O)NC2C1N(S(C)(=O)=O)CCN2S(C)(=O)=O` (stereo not given)?
SARS PLpro yeast: 0%; Sm TGR block: 7%; Pf growth 48h: 6%; AmpC inh no detg: -22%; AmpC detergent: inconclusive; Pf growth 96h: 23%

Compound activity (PubChem BioAssay)
